Assay results from the supplement of paper PMC10849652.
About 8,800 targets were measured; listed, in parts, are those with a hit and a random draw of the rest. About 0.5% of all pairs of compound and target were hits. Unmarked numbers belong to inactive results.

What was measured:
Experiment in all cases: log2 fold change, soluble protein after heating vs DMSO (PISA); higher = thermal stabilisation; K562 lysate, 10 uM; active = over 0.2 and 3.5 SD of the protein, either way, in both replicates (recomputed)
[1] = compound: CC(=O)c1cnc2ccc(-c3cc(Cl)c(O)c(Cl)c3)nc2c1N[C@H]1CC[C@H](CN(C)C)CC1
Outline: (§1)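 K562 pellets were dounce-homogenised in PBS pH 7.4 containing 1 mM MgCl2, and the crude extract, at 1 mg/mL protein, was exposed to 10 μM compound for 30 min. Aliquots were heated for 3 min across 48°C-58°C, pooled, brought to 0.5% NP-40 at 4°C and spun at 21,000xg for 90 min, with the supernatant taken as soluble protein. TMTpro 16plex LC-MS/MS with equalised channel sums quantified that protein. Values are log-two fold changes in thermal stability relative to solvent controls, taken from duplicates.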

ralimetinib = compound: CC(C)(C)Cn1c(N)nc2ccc(-c3[nH]c(C(C)(C)C)nc3-c3ccc(F)cc3)nc21 [ralimetinib]
Outline: as §1

[2] = compound: CC(C)(O)CC(=O)NCCn1ccc2ncnc(Nc3ccc(Oc4cccc(C(F)(F)F)c4)c(Cl)c3)c21
Outline: as §1

[3] = compound: CC(C)C1=C2N=C(C=C(N2N=C1)NCC3=CC=CC=C3)NCCCCCCN
Outline: as §1

[4] = compound: CC1=C(C(CC(=O)N1)C2=CC=C(C=C2)C(F)(F)F)C(=O)NC3=C(C=C4C(=C3)C=NN4)F
Outline: as §1

[5] = compound: CC1=C(C2=C(C=C1)C(=O)C3=CC=CC=C3N2CCCN)C
Outline: as §1

[6] = compound: CC1=C(C=C(C=C1)NC(=O)C2=CC(=CC=C2)C(C)(C)C#N)NC3=CC4=C(C=C3)N=CN(C4=O)C
Outline: as §1

[7] = compound: CC1=C(C=C(C=C1)NC(=O)C2=CC(=CC=C2)N(C)C)NC(=O)C3=CC=C(C=C3)O
Outline: as §1

[8] = compound: CC1=CC=C(C=C1)SC2=C3C=C(SC3=CN=C2)C(=O)N
Outline: as §1

vemurafenib = compound: CCCS(=O)(=O)Nc1ccc(F)c(C(=O)c2c[nH]c3ncc(-c4ccc(Cl)cc4)cc23)c1F [vemurafenib]
Outline: as §1

[9] = compound: CCCS(=O)(=O)Nc1ccc(F)c(C(=O)c2c[nH]c3ncc(Cl)cc23)c1F
Outline: as §1

barasertib = compound: CCN(CCCOc1ccc2c(Nc3cc(CC(=O)Nc4cccc(F)c4)[nH]n3)ncnc2c1)CCOP(=O)(O)O [barasertib]
Outline: as §1

[10] = compound: CC[C@@H]1C(=O)N(C)c2cnc(Nc3ccc(C(=O)NC4CCN(C)CC4)cc3OC)nc2N1C1CCCC1
Outline: as §1

volasertib = compound: CC[C@@H]1C(=O)N(C)c2cnc(Nc3ccc(C(=O)N[C@H]4CC[C@H](N5CCN(CC6CC6)CC5)CC4)cc3OC)nc2N1C(C)C [volasertib]
Outline: as §1

[11] = compound: CCn1c(C(=O)N(C2CC2)C2CC2)cc2c3c(ncn3C)c(Nc3cc(C)n(C)n3)nc21
Outline: as §1

[12] = compound: CCn1cc(-c2ccnc3[nH]c(-c4cccc(CN(C)C)c4)cc23)c(-c2ccc(NC(=O)N(C)C)cc2)n1
Outline: as §1

[13] = compound: CN1CCC(CNc2ccc3ncc(-c4cccc(OC(F)(F)F)c4)n3n2)CC1
Outline: as §1

saracatinib = compound: CN1CCN(CCOc2cc(OC3CCOCC3)c3c(Nc4c(Cl)ccc5c4OCO5)ncnc3c2)CC1 [saracatinib]
Outline: as §1

sotrastaurin = compound: CN1CCN(c2nc(C3=C(c4c[nH]c5ccccc45)C(=O)NC3=O)c3ccccc3n2)CC1 [sotrastaurin]
Outline: as §1

UniProt Q13948, sequence (Q13948 whole entry, looked up): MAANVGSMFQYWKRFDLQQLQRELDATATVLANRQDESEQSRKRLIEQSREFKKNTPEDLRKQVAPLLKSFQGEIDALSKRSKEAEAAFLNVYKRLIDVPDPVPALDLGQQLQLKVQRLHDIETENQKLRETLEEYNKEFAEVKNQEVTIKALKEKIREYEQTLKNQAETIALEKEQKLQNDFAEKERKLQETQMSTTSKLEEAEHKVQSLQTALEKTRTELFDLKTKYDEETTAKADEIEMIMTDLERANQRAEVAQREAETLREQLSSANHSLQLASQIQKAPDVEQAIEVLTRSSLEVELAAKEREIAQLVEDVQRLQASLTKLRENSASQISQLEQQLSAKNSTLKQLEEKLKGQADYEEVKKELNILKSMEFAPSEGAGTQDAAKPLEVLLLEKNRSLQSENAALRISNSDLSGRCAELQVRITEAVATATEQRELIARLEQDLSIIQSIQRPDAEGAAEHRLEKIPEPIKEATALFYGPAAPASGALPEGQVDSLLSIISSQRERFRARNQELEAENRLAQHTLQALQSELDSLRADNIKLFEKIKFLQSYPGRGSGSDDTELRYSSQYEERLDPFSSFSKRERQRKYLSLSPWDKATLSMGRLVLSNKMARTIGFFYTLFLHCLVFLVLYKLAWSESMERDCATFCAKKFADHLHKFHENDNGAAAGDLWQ
UniProt Q9Y6M4, sequence (Q9Y6M4 whole entry, looked up): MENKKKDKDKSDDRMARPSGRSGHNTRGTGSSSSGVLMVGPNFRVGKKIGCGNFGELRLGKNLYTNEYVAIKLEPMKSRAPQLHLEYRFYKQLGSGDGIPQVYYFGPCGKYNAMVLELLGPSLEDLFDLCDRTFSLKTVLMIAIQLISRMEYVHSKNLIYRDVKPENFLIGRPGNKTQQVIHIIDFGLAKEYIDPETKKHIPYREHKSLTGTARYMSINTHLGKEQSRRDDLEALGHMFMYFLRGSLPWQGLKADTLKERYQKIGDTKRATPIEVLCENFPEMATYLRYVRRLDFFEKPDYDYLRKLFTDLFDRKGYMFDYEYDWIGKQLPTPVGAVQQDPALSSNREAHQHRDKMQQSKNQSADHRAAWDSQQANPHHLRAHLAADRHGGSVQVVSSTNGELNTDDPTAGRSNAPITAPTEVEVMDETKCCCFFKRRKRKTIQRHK
UniProt O14810, sequence (O14810 whole entry, looked up): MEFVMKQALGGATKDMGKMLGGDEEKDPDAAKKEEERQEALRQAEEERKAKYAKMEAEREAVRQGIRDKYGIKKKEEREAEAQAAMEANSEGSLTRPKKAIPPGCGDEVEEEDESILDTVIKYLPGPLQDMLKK
UniProt Q92989, sequence (Q92989 whole entry, looked up): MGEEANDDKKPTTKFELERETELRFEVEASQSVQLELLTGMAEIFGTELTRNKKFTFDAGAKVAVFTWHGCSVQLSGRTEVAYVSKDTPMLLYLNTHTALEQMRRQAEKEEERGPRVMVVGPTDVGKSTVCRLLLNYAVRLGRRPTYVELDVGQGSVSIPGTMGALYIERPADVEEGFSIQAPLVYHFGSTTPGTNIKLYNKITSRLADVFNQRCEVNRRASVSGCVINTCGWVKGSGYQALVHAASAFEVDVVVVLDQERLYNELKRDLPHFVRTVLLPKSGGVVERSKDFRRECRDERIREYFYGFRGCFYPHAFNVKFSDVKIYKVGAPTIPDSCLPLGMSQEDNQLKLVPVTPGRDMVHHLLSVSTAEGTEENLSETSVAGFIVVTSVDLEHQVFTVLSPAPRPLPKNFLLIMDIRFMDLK
UniProt P51790, sequence (P51790 whole entry, looked up): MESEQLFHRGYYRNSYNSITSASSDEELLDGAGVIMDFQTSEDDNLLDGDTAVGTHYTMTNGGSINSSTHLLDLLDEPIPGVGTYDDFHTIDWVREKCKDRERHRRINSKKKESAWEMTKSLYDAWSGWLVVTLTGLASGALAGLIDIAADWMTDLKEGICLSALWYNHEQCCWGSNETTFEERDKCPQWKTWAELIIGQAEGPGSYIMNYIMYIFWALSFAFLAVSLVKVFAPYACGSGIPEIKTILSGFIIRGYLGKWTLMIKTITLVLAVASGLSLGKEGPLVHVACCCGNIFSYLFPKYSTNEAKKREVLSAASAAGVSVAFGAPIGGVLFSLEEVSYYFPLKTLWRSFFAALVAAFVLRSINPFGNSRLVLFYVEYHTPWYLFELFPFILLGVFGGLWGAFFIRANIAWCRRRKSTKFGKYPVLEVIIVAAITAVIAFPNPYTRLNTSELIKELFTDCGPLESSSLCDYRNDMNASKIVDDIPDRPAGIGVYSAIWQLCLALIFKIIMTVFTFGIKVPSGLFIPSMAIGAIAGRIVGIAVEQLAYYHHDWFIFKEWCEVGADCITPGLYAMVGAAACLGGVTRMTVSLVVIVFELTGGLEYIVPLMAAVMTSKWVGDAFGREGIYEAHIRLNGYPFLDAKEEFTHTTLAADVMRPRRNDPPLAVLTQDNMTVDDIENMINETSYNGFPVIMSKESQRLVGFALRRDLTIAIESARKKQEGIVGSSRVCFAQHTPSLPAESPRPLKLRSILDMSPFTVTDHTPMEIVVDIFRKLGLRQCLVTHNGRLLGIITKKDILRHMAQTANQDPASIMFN
UniProt Q8WXC6, sequence (Q8WXC6 whole entry, looked up): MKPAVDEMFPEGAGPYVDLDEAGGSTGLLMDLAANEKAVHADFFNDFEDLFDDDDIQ
UniProt Q9H8M5, sequence (Q9H8M5 whole entry, looked up): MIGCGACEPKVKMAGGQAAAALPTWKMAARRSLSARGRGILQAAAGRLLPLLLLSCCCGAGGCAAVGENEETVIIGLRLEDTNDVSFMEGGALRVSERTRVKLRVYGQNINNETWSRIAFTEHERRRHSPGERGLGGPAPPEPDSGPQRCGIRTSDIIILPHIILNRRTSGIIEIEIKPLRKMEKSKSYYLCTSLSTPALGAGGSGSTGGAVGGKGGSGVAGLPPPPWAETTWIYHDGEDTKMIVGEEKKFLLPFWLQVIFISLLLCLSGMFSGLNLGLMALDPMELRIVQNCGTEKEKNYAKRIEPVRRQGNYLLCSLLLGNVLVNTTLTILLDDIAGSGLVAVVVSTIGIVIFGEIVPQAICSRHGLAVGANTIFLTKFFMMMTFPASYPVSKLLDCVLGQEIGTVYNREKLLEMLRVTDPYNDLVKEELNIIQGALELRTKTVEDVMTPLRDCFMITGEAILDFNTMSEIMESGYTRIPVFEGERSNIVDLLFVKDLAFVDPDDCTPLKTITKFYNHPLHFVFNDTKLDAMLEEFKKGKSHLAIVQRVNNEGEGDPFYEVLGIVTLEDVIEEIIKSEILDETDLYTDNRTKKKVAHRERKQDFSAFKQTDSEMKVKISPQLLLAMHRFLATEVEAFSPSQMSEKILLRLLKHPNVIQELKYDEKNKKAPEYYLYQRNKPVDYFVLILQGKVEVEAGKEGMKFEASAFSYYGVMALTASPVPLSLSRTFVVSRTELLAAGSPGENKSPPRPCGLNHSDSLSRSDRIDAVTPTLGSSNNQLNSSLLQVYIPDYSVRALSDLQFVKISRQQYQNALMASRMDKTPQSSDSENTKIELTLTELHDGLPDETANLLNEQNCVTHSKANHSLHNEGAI
UniProt Q6P3W2, sequence (Q6P3W2 whole entry, looked up): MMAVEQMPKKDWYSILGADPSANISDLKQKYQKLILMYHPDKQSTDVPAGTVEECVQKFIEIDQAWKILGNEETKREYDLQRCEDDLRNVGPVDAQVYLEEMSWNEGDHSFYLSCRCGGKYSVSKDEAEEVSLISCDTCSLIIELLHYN
UniProt P50570, sequence (P50570 whole entry, looked up): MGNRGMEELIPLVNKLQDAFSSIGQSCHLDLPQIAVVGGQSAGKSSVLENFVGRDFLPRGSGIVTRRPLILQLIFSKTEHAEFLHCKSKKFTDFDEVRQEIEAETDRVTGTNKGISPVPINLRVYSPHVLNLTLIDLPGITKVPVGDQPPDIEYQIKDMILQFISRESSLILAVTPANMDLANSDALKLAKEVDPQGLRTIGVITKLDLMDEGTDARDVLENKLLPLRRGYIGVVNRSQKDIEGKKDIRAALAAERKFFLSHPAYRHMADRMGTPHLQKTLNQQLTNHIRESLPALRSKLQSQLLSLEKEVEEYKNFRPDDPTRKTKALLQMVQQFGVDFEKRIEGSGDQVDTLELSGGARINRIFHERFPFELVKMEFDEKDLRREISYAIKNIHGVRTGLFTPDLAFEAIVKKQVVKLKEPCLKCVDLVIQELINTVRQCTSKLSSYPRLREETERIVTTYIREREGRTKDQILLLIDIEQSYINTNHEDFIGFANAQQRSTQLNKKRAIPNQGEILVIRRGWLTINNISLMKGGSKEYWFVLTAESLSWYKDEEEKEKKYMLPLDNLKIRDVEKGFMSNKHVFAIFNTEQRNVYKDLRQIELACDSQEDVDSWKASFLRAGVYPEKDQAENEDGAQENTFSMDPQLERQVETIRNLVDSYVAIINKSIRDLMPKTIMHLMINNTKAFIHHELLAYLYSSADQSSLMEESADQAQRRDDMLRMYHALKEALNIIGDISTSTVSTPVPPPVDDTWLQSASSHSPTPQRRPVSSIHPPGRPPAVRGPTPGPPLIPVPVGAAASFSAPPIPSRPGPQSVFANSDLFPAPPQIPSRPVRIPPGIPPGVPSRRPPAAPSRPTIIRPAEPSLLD
UniProt O94760, sequence (O94760 whole entry, looked up): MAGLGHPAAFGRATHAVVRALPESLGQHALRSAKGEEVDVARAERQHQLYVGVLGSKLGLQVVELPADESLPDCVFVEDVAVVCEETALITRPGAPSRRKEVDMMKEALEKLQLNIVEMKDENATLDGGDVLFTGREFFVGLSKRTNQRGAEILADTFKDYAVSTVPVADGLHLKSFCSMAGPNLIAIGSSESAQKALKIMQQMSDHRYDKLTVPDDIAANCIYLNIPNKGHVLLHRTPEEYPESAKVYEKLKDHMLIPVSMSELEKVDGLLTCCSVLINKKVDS

Row | Target | log2 fold change [1] | log2 fold change (ralimetinib) | log2 fold change [2] | log2 fold change [3] | log2 fold change [4] | log2 fold change [5] | log2 fold change [6] | log2 fold change [7] | log2 fold change [8] | log2 fold change (vemurafenib) | log2 fold change [9] | log2 fold change (barasertib) | log2 fold change [10] | log2 fold change (volasertib) | log2 fold change [11] | log2 fold change [12] | log2 fold change [13] | log2 fold change (saracatinib) | log2 fold change (sotrastaurin)
1 | CLCN3 isoform 2 (UniProt P51790) | 0.029 | 0.02 | -0.032 | -0.035 | -0.017 | -0.066 | 0.029 | 0.048 | -0.013 | -0.015 | 0.052 | -0.004 | 0.003 | -0.022 | -0.024 | -0.039 | 0.013 | -0.018 | 0.054
2 | CUX1 isoform 2 (UniProt Q13948) | 0.07 | -0.069 | 0.052 | -0.16 | – | -0.027 | 0.385 | 0.043 | -0.086 | 0.013 | 0.084 | – | -0.087 | -0.001 | 0.019 | 0.06 | -0.34 | -0.054 | 0.081
3 | DHX32 (UniProt Q7L7V1) | – | 0.096 | -0.144 | -0.387 (active) | 0.016 | – | -0.023 | 0.017 | – | 0.173 | – | – | -0.026 | – | -0.106 | 0.137 | 0.003 | – | -0.011
4 | DAPK1 isoform 3 (UniProt P53355) | 0.35 | 0.041 | 0 | -0.077 | 0.138 | 0.017 | -0.151 | -0.026 | -0.094 | 0.047 | -0.203 | – | – | -0.138 | 0.022 | 0.138 | -0.04 | 0.022 | -0.039
5 | DAZAP1 (UniProt K7EQ02) | – | – | – | – | 0.033 | – | – | – | – | – | – | – | – | – | – | – | – | – | –
6 | DNM2 isoform 4 (UniProt P50570) | -0.018 | 0.011 | -0.027 | -0.143 | -0.07 | 0.075 | -0.08 | 0.047 | 0.058 | – | -0.001 | – | -0.018 | -0.031 | -0.014 | -0.153 | 0.021 | -0.047 | -0.031
7 | CLIP1 isoform 2 (UniProt P30622) | 0.05 | -0.002 | -0.04 | -0.054 | 0.017 | -0.025 | 0.053 | 0.021 | -0.088 | – | 0.112 | -0.083 | 0.073 | 0.055 | -0.04 | -0.488 | 0.02 | 0.028 | -0.026
8 | CPLX1 (UniProt O14810) | -0.071 | 0.079 | -0.139 | – | – | 0.874 (active) | – | 0.037 | 0.119 | 0.034 | 0.057 | – | -0.026 | 0.029 | -0.074 | – | – | 0.893 (active) | –
9 | COPS9 (UniProt Q8WXC6) | -0.059 | 0.146 | -0.213 | 0.173 | – | – | – | 0.172 | -0.184 | – | -0.075 | – | – | 0.062 | -0.197 | – | – | – | –
10 | COL12A1 (UniProt Q99715) | 0.72 | – | – | 0.024 | – | -0.224 | 1.57 (active) | – | 0.005 | 0.239 | 0.178 | – | 0.194 | -0.139 | – | – | – | 0.063 | -0.233
11 | DDAH1 (UniProt O94760) | -0.016 | -0.037 | -0.045 | -0.001 | – | -0.441 (active) | 0.137 | -0.005 | -0.04 | 0.054 | 0.071 | – | 0.04 | 0.068 | 0.061 | -0.068 | -0.051 | -0.308 (active) | -0.022
12 | CSNK1G3 isoform 4 (UniProt Q9Y6M4) | 0.235 | – | – | – | – | – | – | – | -0.142 | – | -0.238 | – | – | 0.111 | – | – | – | – | –
13 | DNA2 (UniProt P51530) | – | 0.016 | 0.029 | -0.06 | -0.007 | 0.002 | -0.02 | 0.001 | – | -0.094 | – | – | -0.053 | – | 0.051 | 0.03 | 0.022 | 0.008 | 0.073
14 | CLP1 (UniProt Q92989) | 0.062 | 0.006 | 0.003 | 0.012 | 0.023 | 0.001 | -0.02 | -0.037 | 0.01 | -0.035 | 0 | 0.03 | -0.045 | -0.05 | 0.015 | -0.13 | 0.096 | 0.115 | 0.036
15 | CSNK1A1 isoform 3 (UniProt P48729) | – | 0.13 | 0.253 | – | – | -0.061 | – | 0.143 | – | – | – | – | – | – | -0.199 | – | – | -0.175 | –
16 | CNOT2 (UniProt F8VRS8) | – | – | – | -0.001 | – | – | – | – | – | – | – | – | – | – | – | – | – | – | –
17 | CNNM2 (UniProt Q9H8M5) | 0.004 | 0.31 | 0.348 (active) | 0.048 | – | -0.031 | -0.054 | -0.157 | -0.015 | 0.025 | 0.024 | – | 0 | -0.043 | -0.091 | -0.059 | 0.036 | -0.039 | 0.091
18 | CLIP1 isoform 1 (UniProt P30622) | -0.005 | 0.004 | 0 | -0.008 | -0.01 | -0.016 | 0.006 | 0.003 | -0.004 | -0.011 | 0.016 | -0.011 | 0.034 | 0.034 | -0.03 | -0.055 | 0.02 | 0.021 | 0.008
19 | DNAJC24 (UniProt Q6P3W2) | -0.12 | -0.052 | 0.113 | -0.067 | -0.048 | 0.064 | 0.031 | 0.047 | 0.064 | 0.141 | -0.038 | – | 0.017 | 0.027 | 0.002 | 0.196 | -0.309 (active) | -0.013 | -0.032
